Potency and affinity values are given separately. Values without a mark were called inactive. Active and inactive are the calls of the source.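 How the source made its calls: active means ATP signal reduced by compound, with fitted active dose under ten times the top valid tested dose; inactive means the rest, compounds that increase ATP levels included.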

The assay can be described thus: INS-1E beta-cell viability without cytokines, dose response, cytotoxicity control for beta-cell cytokine protection project, CellTiter-Glo luminescence, dry powder (AID 488864). To be noted: INS-1E rat beta cells, 48 h, no cytokines; series mostly up to 26 µM; activity change, negative = ATP decrease: at the top concentration. (Cellular ATP, detected with luciferase, serves as a proxy for viable cell number.)
Consider `COc1ccc(S(=O)(=O)N(C)C[C@@H]2Oc3c(NC(=O)c4ccncc4)cccc3C(=O)N([C@@H](C)CO)C[C@H]2C)cc1`, for which the “activity change, negative = ATP decrease” value is -4.04%. Same read-out and setting: as for `COc1ccc(S(=O)(=O)N(C)C[C@@H]2Oc3c(NS(=O)(=O)c4ccc(Cl)cc4)cccc3C(=O)N([C@@H](C)CO)C[C@H]2C)cc1`, the figure is 2.03%.

Turning to `Cc1ccc(S(=O)(=O)N(C)C[C@@H]2Oc3c(NC(=O)Nc4cccc5ccccc45)cccc3C(=O)N([C@@H](C)CO)C[C@H]2C)cc1`, the “activity change, negative = ATP decrease” value was 5.11%. On to `COc1ccc(S(=O)(=O)N(C)C[C@@H]2Oc3c(NC(=O)c4cccc5ccccc45)cccc3C(=O)N([C@@H](C)CO)C[C@H]2C)cc1`, for which the “activity change, negative = ATP decrease” value is 4.48%.

Regarding `COc1ccc(S(=O)(=O)N(C)C[C@@H]2Oc3c(NS(=O)(=O)c4ccc(C)cc4)cccc3C(=O)N([C@@H](C)CO)C[C@H]2C)cc1`, the “activity change, negative = ATP decrease” value was 7.96% [at 23.5 µM]. For `C[C@@H]1CN([C@@H](C)CO)C(=O)c2cccc(NC(=O)Nc3cccc4ccccc34)c2O[C@H]1CN(C)S(=O)(=O)c1ccccc1`, the “activity change, negative = ATP decrease” value was 6.66%. Consider `C[C@@H]1CN([C@@H](C)CO)C(=O)c2cccc(NC(=O)Nc3cccc4ccccc34)c2O[C@H]1CN(C)S(=O)(=O)c1ccccc1F`, for which the “activity change, negative = ATP decrease” value was 6.08%. Turning to `C[C@@H]1CN([C@@H](C)CO)C(=O)c2cccc(NC(=O)Nc3cccc4ccccc34)c2O[C@H]1CN(C)S(=O)(=O)c1ccc2c(c1)oc(=O)n2C`, the “activity change, negative = ATP decrease” value was 2.94%. On the same count and under the same terms, under `COc1ccc(S(=O)(=O)N(C)C[C@@H]2Oc3c(NC(=O)c4ccc(-c5nccs5)cc4)cccc3C(=O)N([C@@H](C)CO)C[C@H]2C)cc1` stands -1.51%.

For the molecule `C[C@@H]1CN([C@@H](C)CO)C(=O)c2cccc(NC(=O)Nc3cccc4ccccc34)c2O[C@H]1CN(C)C(=O)Nc1ccc2c(c1)OCO2`, the “activity change, negative = ATP decrease” value is -3.25%. In the case of `C[C@@H]1CN([C@@H](C)CO)C(=O)c2cccc(NC(=O)Nc3cccc4ccccc34)c2O[C@H]1CN(C)S(=O)(=O)c1ccc2c(c1)OCCO2`, the call was inactive. Regarding `C[C@@H]1CN([C@@H](C)CO)C(=O)c2cccc(NC(=O)Nc3ccc(F)cc3)c2O[C@H]1CN(C)S(=O)(=O)c1ccc(Cl)cc1`, the “activity change, negative = ATP decrease” value was 8.98%.

On to `COc1ccc(S(=O)(=O)Nc2cccc3c2O[C@@H](CN(C)S(=O)(=O)c2ccc(OC)cc2)[C@H](C)CN([C@@H](C)CO)C3=O)cc1`, for which the “activity change, negative = ATP decrease” value was 0.616%. Consider `COc1ccc(S(=O)(=O)N(C)C[C@H]2Oc3c(NC(=O)Nc4cccc5ccccc45)cccc3C(=O)N([C@H](C)CO)C[C@H]2C)cc1`, for which the “activity change, negative = ATP decrease” value was 5.53%. With `Cc1ccc(S(=O)(=O)N(C)C[C@@H]2Oc3c(NC(=O)Nc4ccccc4)cccc3C(=O)N([C@H](C)CO)C[C@H]2C)cc1`, the “activity change, negative = ATP decrease” value is 0.0817%. As for `C[C@@H]1CN([C@@H](C)CO)C(=O)c2cccc(NC(=O)Nc3cccc4ccccc34)c2O[C@H]1CN(C)S(=O)(=O)c1cn(C)cn1`, the “activity change, negative = ATP decrease” value was 2.81%. On to `C[C@@H]1CN([C@@H](C)CO)C(=O)c2cccc(NC(=O)Nc3cccc4ccccc34)c2O[C@H]1CN(C)S(=O)(=O)c1cccc(F)c1`, for which the “activity change, negative = ATP decrease” value was 5%. Regarding `C[C@@H]1CN([C@@H](C)CO)C(=O)c2cccc(NC(=O)Nc3cccc4ccccc34)c2O[C@H]1CN(C)S(=O)(=O)c1ccc2c(c1)OCCCO2`, the “activity change, negative = ATP decrease” value was 7.84%.

Regarding `COc1ccc(S(=O)(=O)N(C)C[C@@H]2Oc3c(NC(=O)Nc4cccc5ccccc45)cccc3C(=O)N([C@@H](C)CO)C[C@H]2C)cc1OC`, the “activity change, negative = ATP decrease” value was 1.83%. Same read-out and setting: as for `COc1ccc(S(=O)(=O)N(C)C[C@@H]2Oc3c(NC(=O)Nc4cccc5ccccc45)cccc3C(=O)N([C@H](C)CO)C[C@H]2C)cc1`, the figure is 13.1% [at 23.5 µM]; as for `COc1ccc(S(=O)(=O)N(C)C[C@@H]2Oc3c(NS(=O)(=O)c4cn(C)cn4)cccc3C(=O)N([C@@H](C)CO)C[C@H]2C)cc1`, -1.6%; as for `C[C@@H]1CN([C@@H](C)CO)C(=O)c2cccc(NC(=O)Nc3cccc4ccccc34)c2O[C@H]1CN(C)C(=O)Nc1ccc(C(F)(F)F)cc1`, -5.68% [at 23.5 µM]. Regarding `COc1ccc(S(=O)(=O)N(C)C[C@@H]2Oc3c(cccc3N(C)C)C(=O)N([C@@H](C)CO)C[C@H]2C)cc1`, the “activity change, negative = ATP decrease” value was 5.31% [at 23.5 µM]. For the molecule `COc1ccc(S(=O)(=O)N(C)C[C@@H]2Oc3c(NC(=O)Nc4cccc5ccccc45)cccc3C(=O)N([C@@H](C)CO)C[C@H]2C)c(OC)c1`, the “activity change, negative = ATP decrease” value is 7.76%.

For `COc1ccc(S(=O)(=O)N(C)C[C@@H]2Oc3c(NS(=O)(=O)c4ccc(F)cc4)cccc3C(=O)N([C@@H](C)CO)C[C@H]2C)cc1`, the “activity change, negative = ATP decrease” value was 0.223%.

For `COc1ccc(S(=O)(=O)N(C)C[C@@H]2Oc3c(NS(C)(=O)=O)cccc3C(=O)N([C@@H](C)CO)C[C@H]2C)cc1`, the “activity change, negative = ATP decrease” value was 4.08%. In the case of `C[C@@H]1CN([C@H](C)CO)C(=O)c2cccc(NC(=O)Nc3ccc(F)cc3)c2O[C@H]1CN(C)S(=O)(=O)c1ccc(Cl)cc1`, the “activity change, negative = ATP decrease” value is 11.6%. As for `COc1ccc(S(=O)(=O)N(C)C[C@@H]2Oc3c(NC(=O)Nc4ccc(C(F)(F)F)cc4)cccc3C(=O)N([C@@H](C)CO)C[C@H]2C)cc1`, the “activity change, negative = ATP decrease” value was -1.88%. For `C[C@@H]1CN([C@@H](C)CO)C(=O)c2cccc(NC(=O)Nc3cccc4ccccc34)c2O[C@H]1CN(C)S(=O)(=O)c1ccc2c(c1)OCC2`, the “activity change, negative = ATP decrease” value was 7.13%.

Values taken from PubChem BioAssay AID488864 (Broad Institute, 2010).
